The campaign covered roughly 2,200 compounds. About 1,200 (55%) were called active. Cut-off not given; nearly all actives show IC50 up to about 92 µM. So high a share suggests a set chosen from earlier hits. Some of the results follow.
Test: counter assay for TAg ATPase ADP read-out – biochemical, ADP-Hunter, fluorescence, counter-screen (AID 2501);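 further: purified T antigen ATPase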
Details: series mostly up to 100 µM

SMILES | IC50
COc1ccc(C2=CC3=C(Br)C(=O)C(C)(OC(=O)c4ccco4)C(=O)C3=CO2)cc1 (stereo unspecified) | inactive
Nc1ccc(-c2nc3c(Cl)c(N)ccc3[nH]2)cc1 | 3.24 µM (active)
CC(O)CCc1ccc(O)cc1 (stereo unspecified) | 8.46 µM (active)
Oc1cc(O)c2c(c1)OC(c1ccc(O)c(O)c1)C(O)C2 (stereo unspecified) | 3.95 µM (active)
CNC(=S)Nc1ccc(Nc2ccccc2)cc1 | 4.39 µM (active)
O=C(N/N=C/C=C\c1ccco1)c1ccccn1 | inactive
O=C(Nc1ccc(O)cc1)c1ccc2c(c1)C(=O)N(Cc1ccco1)C2=O | 8.35 µM (active)
O=C(NCc1cccs1)Nc1cc(Cl)ccc1Cl | 91.1 µM (active)
Cc1cc(C)nc(NC(=O)c2ccc(Cl)cc2)n1 | inactive
CS(=O)(=O)N1CCc2cc(C(=O)Nc3ccc(O)cc3)ccc21 | 7.2 µM (active)
O=C(C[n+]1ccccc1)N/N=C/c1ccc(O)cc1 | 3.04 µM (active)
O=C(N/N=C/c1ccc(O)cc1)c1csc2ccccc12 | 4.27 µM (active)
O=C1CC(=O)N(Cc2ccco2)C(=S)N1 | inactive
C/C(=N/NC(=O)CSc1nc2ccccc2n1C)c1ccc(O)cc1 | 6.92 µM (active)
CC1C=CCC2C(=O)N(c3cc(Cl)ccc3O)C(=O)C12 (stereo unspecified) | inactive
CCN(CC)c1ccc(NC(=O)COC(=O)COc2ccccc2[N+](=O)[O-])cc1 | 6.35 µM (active)
CCNc1ccc(Br)cc(C(=O)/C=C/c2ccc(Cl)cc2Cl)c1=O | inactive
O=C(COc1ccc2c(-c3ccccc3)cc(=O)oc2c1)N[C@@H](Cc1c[nH]c2ccc(O)cc12)C(=O)O | 31.3 µM (active)

SMILES | IC50
Cc1ccc(/C=N/N2C(=O)c3ccccc3NC2c2ccc(C)cc2)cc1 (stereo unspecified) | inactive
COc1cc(/C=N/NC(=O)C2COc3ccccc3O2)ccc1O (stereo unspecified) | 3.2 µM (active)
O=C1OC(c2ccc(Cl)cc2)=N/C1=C\C=C\c1ccco1 | inactive
Cc1c(Cl)cccc1NC(=S)N(CCN(C)C)C(C)c1ccco1 (stereo unspecified) | inactive
COc1cc(NC(=O)COc2ccccc2C)ccc1NC(=O)c1ccco1 | inactive
Nc1ccc2c(c1)-c1ccccc1S(=O)(=O)N2 | 2.89 µM (active)
N#Cc1nc(Cc2cccc3ccccc23)oc1NCCN1CCOCC1 | inactive
N#C/C(=C\c1ccc(O)c([N+](=O)[O-])c1)C(=O)NCc1ccccc1 | inactive
N#C/C(=C\c1ccc(O)c(O)c1)C(=O)NCCc1ccccc1 | 5.36 µM (active)
Cc1ccccc1C(=O)Nc1nnc(CC(=O)N/N=C/c2cn(Cc3ccccc3)c3ccccc23)s1 | inactive
COc1ccc(NC2CCCN(C(=O)c3c(C)noc3C)C2)cc1 (stereo unspecified) | 6.38 µM (active)
O=C(c1ccc2ncsc2c1)N1CCN(c2ccc(O)cc2)CC1 | 3.9 µM (active)
O=C1ON=C(c2ccccc2)/C1=C/c1ccc(OS(=O)(=O)c2ccccc2)cc1 | inactive
Cc1cc(O)c(C=O)c2c1C(=O)Oc1c(CO)c(O)c3c(c1O2)C(O)OC3=O (stereo unspecified) | inactive
Oc1ccc(/C=N/Nc2ncnc3c2ncn3Cc2ccccc2)cc1O | 10.1 µM (active)
O=C1NC(=S)SC1=C1CCCC1 | inactive
O=c1c(OC2OC(CO)C(O)C(O)C2O)c(-c2ccc(O)c(O)c2)oc2cc(O)cc(O)c12 (stereo unspecified) | 6.33 µM (active)
Cc1cc(NS(=O)(=O)c2ccc(NC(=O)Nc3ccc4c(c3)OCO4)cc2)no1 | inactive

Reference: PubChem BioAssay AID2501 (Southern Research Specialized Biocontainment Screening …, 2010)
